Data on 16 compounds can be found in ChEMBL document CHEMBL1961873, “Compounds: GSK PKIS; Assays: Nanosyn kinase panel” (2012).
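Further: reported figure is a mean percent inhibition of FGFR2.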

In this assay the target is Fibroblast growth factor receptor 2 (Homo sapiens) (UniProt P21802). Conditions: at 1 µM.
Sequence of Fibroblast growth factor receptor 2 (Homo sapiens) (P21802 22-821 limits assumed): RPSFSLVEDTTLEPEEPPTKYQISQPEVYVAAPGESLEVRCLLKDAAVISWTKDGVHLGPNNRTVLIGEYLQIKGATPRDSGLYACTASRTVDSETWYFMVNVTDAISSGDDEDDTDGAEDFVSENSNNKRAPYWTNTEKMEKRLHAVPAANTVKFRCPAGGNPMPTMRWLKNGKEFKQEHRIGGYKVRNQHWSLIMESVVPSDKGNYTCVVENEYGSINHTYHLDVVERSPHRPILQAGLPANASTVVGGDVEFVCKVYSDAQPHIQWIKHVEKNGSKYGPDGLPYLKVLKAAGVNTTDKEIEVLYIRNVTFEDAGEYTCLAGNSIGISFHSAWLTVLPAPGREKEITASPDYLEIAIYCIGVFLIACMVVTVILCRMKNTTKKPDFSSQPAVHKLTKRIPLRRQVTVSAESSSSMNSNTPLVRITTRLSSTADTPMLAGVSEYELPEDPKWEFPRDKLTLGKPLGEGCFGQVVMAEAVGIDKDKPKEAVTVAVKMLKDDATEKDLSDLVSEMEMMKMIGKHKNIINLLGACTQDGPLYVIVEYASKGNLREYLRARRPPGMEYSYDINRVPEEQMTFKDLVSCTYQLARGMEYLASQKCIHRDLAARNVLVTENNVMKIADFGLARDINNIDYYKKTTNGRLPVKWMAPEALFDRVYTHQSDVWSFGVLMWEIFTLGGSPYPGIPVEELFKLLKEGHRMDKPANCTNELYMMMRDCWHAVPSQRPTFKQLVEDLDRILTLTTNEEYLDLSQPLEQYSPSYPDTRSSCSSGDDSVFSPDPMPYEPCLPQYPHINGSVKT
For `CCCN(CCS(C)(=O)=O)Cc1ccc(-c2ccc3ncnc(Nc4ccc(OCc5cccc(F)c5)c(Cl)c4)c3c2)o1`, the inhibition was 2.2%.

Turning to `Cc1ccc2c(-c3ccnc(Nc4ccccc4)n3)c(-c3ccc(F)cc3)nn2n1`, the inhibition turned out to be 13%.

Consider `Fc1ccc(-c2cc(-c3c[nH]nc3-c3ccccn3)ccn2)cc1`, for which the inhibition is 5.13%.

Turning to `FC(F)(F)c1cccc(-c2nn3ncccc3c2-c2ccnc(Nc3ccc4c(c3)OCCO4)n2)c1`, the inhibition was 9.05%.

As for `N#Cc1c(NC(=O)CN2CCOCC2)sc2c1CCCC2`, the inhibition amounted to 7.88%.

Regarding `c1ccc(COc2ccc(Nc3ncnc4ccc(-c5ccco5)cc34)cc2)cc1`, the inhibition worked out at 8.16%.

In the case of `Fc1ccc(-c2nn3ccccc3c2-c2ccncc2)cc1`, the inhibition came to 6.38%.

For the compound `Cc1cccc(Nc2ncc(-c3ccccc3)o2)c1`, the inhibition came to 6.52%.

On to `COc1cc2c(cc1Nc1nc(Nc3ccsc3C(N)=O)c3cc[nH]c3n1)N(C(=O)CN(C)C)CCC2(C)C`, for which the inhibition is 13.5%.

For `c1cc(-c2cnn3nc(N4CCOCC4)ccc23)nc(NC2CC2)n1`, the inhibition stood at 11.4%.

As for `CC(=O)NCc1cccc(C#Cc2cncnc2Nc2ccc(OCc3cccc(F)c3)c(Cl)c2)c1`, the inhibition is -0.08%.

With `CC(=O)Nc1cccc(C#Cc2cncnc2Nc2ccc(OCc3cccc(F)c3)c(Cl)c2)c1`, the inhibition was determined as 5.67%.

As for `Nc1nc(-c2cccc(Cl)c2)c(-c2ccc3ncccc3n2)s1`, the inhibition stood at 7.42%.

As to `COc1ccc(-c2oc3ncnc(N)c3c2-c2ccc(NC(=O)Nc3cc(C(F)(F)F)ccc3F)cc2)cc1`, the inhibition worked out at 75.9%.

As to `CC(C)(CO)CNC(=O)c1ccc2c(c1)/C(=N/Nc1ccc(S(N)(=O)=O)cc1)C(=O)N2`, the inhibition is 6.9%.

`CCNC(=O)O[C@H]1CN[C@H](C#Cc2cc3ncnc(Nc4ccc(OCc5cccc(F)c5)c(Cl)c4)c3s2)C1`: the inhibition stood at 4.31%.
